NPC1 prom act: qHTS Assay for NPC1 Promoter Activators | Potency, µM (titrated, usually from 9.22 µM), most hits filed as activators | hit rate 2.4% among 320,000 | Huh7 NPC1 promoter luciferase reporter, 24 h; further: nearly all actives have a fitted effect of over 60% in size
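Luminescence from an NPC1 promoter-driven luciferase reporter in stably transfected Huh7 cells was measured after 24 h compound treatment at 37 °C, followed by 10 min ambient incubation with luciferase detection reagent.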
SMN2 splice up: qHTS Assay for Enhancers of SMN2 Splice Variant Expression; Potency, µM (highest dose often 46.1 µM), hits mostly activators; HEK293 SMN2-luciferase splicing reporter, luminescence, 30-36 h; hit rate 2.8% among 210,000; further: nearly all actives have a fitted effect of over 55% in size
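qHTS luciferase splicing reporter: luminescence rises when SMN2 exon 7 is included in transfected HEK293 cells. Compound exposure lasted 30-36 h at 37C, with 4.5 mM final sodium butyrate as control, followed by a ONE-Glo read.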
FLuc modulator: qHTS profiling assay for firefly luciferase inhibitor/activator using purifed enzyme and Km concentrations of substrates (counterscreen for miR-21 project). Luciferin 4-monooxygenase (Photinus pyralis), P08659. purified FLuc, Km substrates, luminescence inhibition. Potency, µM (series often up to 57.5 µM), actives largely listed as inhibitors. hit rate 6.9% among 360,000; further: nearly all actives have a fitted effect of over 55% in size
Target sequence (P08659 whole entry, looked up): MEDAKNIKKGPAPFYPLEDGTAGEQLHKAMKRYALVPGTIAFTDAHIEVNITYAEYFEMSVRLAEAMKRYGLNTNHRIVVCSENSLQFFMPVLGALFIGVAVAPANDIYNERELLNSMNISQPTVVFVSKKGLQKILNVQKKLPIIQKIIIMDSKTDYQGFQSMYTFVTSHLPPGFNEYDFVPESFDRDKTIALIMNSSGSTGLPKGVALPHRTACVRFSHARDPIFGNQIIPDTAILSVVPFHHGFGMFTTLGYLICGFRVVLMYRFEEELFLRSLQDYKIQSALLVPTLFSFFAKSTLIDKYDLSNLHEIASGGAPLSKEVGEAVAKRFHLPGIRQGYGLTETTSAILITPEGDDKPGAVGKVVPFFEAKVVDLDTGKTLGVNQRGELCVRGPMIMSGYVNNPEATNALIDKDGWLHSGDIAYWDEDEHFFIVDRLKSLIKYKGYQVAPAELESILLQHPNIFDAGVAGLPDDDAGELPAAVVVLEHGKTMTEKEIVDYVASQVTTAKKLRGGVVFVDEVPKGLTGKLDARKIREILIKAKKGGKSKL
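Purified P. pyralis luciferase, 10 nM final, with Km-level 10 uM D-luciferin and 10 uM ATP in 50 mM Tris acetate pH 7.5, 10 mM Mg acetate, 0.01% Tween-20, 0.05% BSA; 6-point qHTS titration about 60 µM downward; luminescence read.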
ELG1 repair inh: qHTS screen for small molecules that inhibit ELG1-dependent DNA repair in human embryonic kidney (HEK293T) cells expressing luciferase-tagged ELG1; HEK293T ELG1-luciferase reporter, luminescence, 16 h; DNA damage induced by 5-fluorouridine; Potency, µM (doses to about 46.1 µM), usual class: inhibitors; hit rate 2.3% among 330,000; AID 504467, 2011; further: nearly all actives have a fitted effect of over 55% in size
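Step one: seed 2,000 cells per well. Step two: pin-transfer compound or DMSO alongside 5-fluorouridine. Step three: incubate 16 hr, 37 °C, 5% CO2. Step four: add ONE-Glo, wait 30 min, read luminescence.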
ELG1 genotoxic: qHTS screen for small molecules that induce genotoxicity in human embryonic kidney (HEK293T) cells expressing luciferase-tagged ELG1; HEK293T ELG1-luciferase reporter, luminescence, 16 h; Potency, µM (top dose mostly 46 µM), most hits filed as activators; hit rate 1.3% among 330,000; AID 504466, 2011; further: nearly all actives have a fitted effect of over 60% in size
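HEK293T cells expressing luciferase-tagged ELG1 were treated with compound or DMSO for 16 hr at 37°C. Luciferase activity was then read after 30 min with ONE-Glo at room temperature; rising signal flags genetic stress.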
Rab9 promoter act: qHTS Assay for Rab9 Promoter Activators; Potency, µM (doses to about 9.22 µM), actives largely listed as activators; Huh7 Rab9 promoter-luciferase reporter, luminescence, 24 h; AID 485297, 2010; hit rate 2.8% among 320,000; further: nearly all actives have a fitted effect of over 60% in size
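Luminescence read-out: Huh7 cells stably expressing Rab9-luciferase, treated 24 h with compound at 37 °C, then lysed with luciferase reagent for 10 min at ambient before reading.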
Large screens that a line does not name were inactive. This is a sample that favours compounds with a hit; in the whole collection about 9.2% have one here. The call rests on the fitted dose curve; in most records, active means well fitted curve in the direction sought with a large enough effect; inconclusive means small, poorly fitted or top-dose-only effect, or another doubt; inactive means no such curve, though single readings can be large; an effect the other way counts as inactive or inconclusive.

CCN(CC)c1ccc(/C=N/NC(=O)c2cccc(S(=O)(=O)Nc3ccccc3OC)c2)c(O)c1	none
N#CCC(=O)Nc1ccc(C(=O)OCC(=O)c2ccc3c(c2)OCO3)cc1	NPC1 prom act inconclusive, FLuc modulator inconclusive, ELG1 repair inh inconclusive, Rab9 promoter act 3.98µM (no result: SMN2 splice up)
CCc1cccc(NCc2ccccc2-c2nnc(-c3ccccc3Cl)o2)c1	FLuc modulator 3.38µM (no result: NPC1 prom act, ELG1 repair inh, ELG1 genotoxic, Rab9 promoter act)
Cn1cc(Br)c(C(=O)NC(=S)Nc2ccc(S(N)(=O)=O)cc2)n1	none
CC(=O)c1ccc(NC(=O)c2c(C)nn(-c3ccccc3)c2Cl)cc1	none (no result: SMN2 splice up)
O=C(N1CCCC1)C12CC3CC(CC(Cl)(C3)C1)C2	none (no result: SMN2 splice up)
COC(=O)c1ccc(N2NC(=O)/C(=C/c3cc(OC)c(OC)c(OC)c3)C2=O)cc1	FLuc modulator 19µM, ELG1 repair inh inconclusive (no result: SMN2 splice up)
COc1ccccc1OCCNC(=O)c1cccc(S(=O)(=O)N2CCN(Cc3ccccc3)CC2)c1	ELG1 repair inh 21µM (no result: SMN2 splice up)
O=C(COc1ccccc1[N+](=O)[O-])Nc1cccc(S(=O)(=O)N2CCCC2)c1	ELG1 repair inh 16µM (no result: NPC1 prom act, SMN2 splice up, FLuc modulator, Rab9 promoter act)
COC(=O)C1=C(C)NC(=O)/C1=C\c1cc(C)n(-c2cc(C)cc(C)c2)c1C	ELG1 repair inh inconclusive
COc1ccc(/C=C/C(=O)Nc2cccc(F)c2)cc1	SMN2 splice up 4µM, FLuc modulator 0.85µM (no result: NPC1 prom act, ELG1 repair inh, ELG1 genotoxic, Rab9 promoter act)
CCCc1nc2ccc(NC(=O)c3cccs3)cc2c(=O)n1Cc1ccccc1Cl	ELG1 repair inh inconclusive
CN(C)CCN(Cc1cc2cc3c(cc2[nH]c1=O)OCO3)C(=S)NCc1ccco1	none (no result: SMN2 splice up)
O=C(Nc1ccc2c(c1)Cc1ccccc1-2)c1ccco1	NPC1 prom act 0.79µM, SMN2 splice up 11µM, FLuc modulator 2.1µM, ELG1 repair inh inconclusive, ELG1 genotoxic 3.3µM, Rab9 promoter act 0.4µM
Cc1ccc(-n2nc3ccc(NC(=O)/C=C/c4ccco4)cc3n2)cc1	NPC1 prom act inconclusive, SMN2 splice up 14µM, FLuc modulator inconclusive, ELG1 repair inh inconclusive, ELG1 genotoxic inconclusive, Rab9 promoter act inconclusive
CC(=O)Nc1ccc(NC(=O)COC(=O)c2ccco2)cc1	none
COc1ccc(C(=O)/C=C(\C)Nc2ccc(NC(C)=O)cc2)cc1	NPC1 prom act inconclusive, FLuc modulator inconclusive, ELG1 repair inh inconclusive, Rab9 promoter act 2.82µM
Cc1ccc(NC(=O)c2cccc(NC(=O)/C=C/c3ccco3)c2)cc1C	NPC1 prom act inconclusive, SMN2 splice up 18µM, FLuc modulator 1.9µM, ELG1 repair inh inconclusive, Rab9 promoter act 3.2µM
N/C(=N\c1nc2ccccc2o1)NC(=O)c1cccc(Br)c1	none (no result: SMN2 splice up)
COc1ccc(Nc2ncnc3c2cnn3Cc2ccccc2)cc1	none
COc1cc(/C=C2\SC(=O)NC2=O)ccc1Oc1ccc([N+](=O)[O-])cn1	FLuc modulator inconclusive, ELG1 repair inh 20.6µM (no result: SMN2 splice up)
CCn1c(O)c(N=NC(=O)C(O)c2ccccc2)c2ccccc21 (configuration not stated)	none (no result: SMN2 splice up)
CCOC(=O)C1=C(C)NC(C)=C(C(=O)OCC)C1C(=O)OCC(N)=O	none
Cc1cccc(-c2nc(Nc3ccc(N4CCOCC4)cc3)c3ccccc3n2)c1	FLuc modulator inconclusive, ELG1 repair inh 23.1µM
CSc1ncc(C(=O)Nc2ccc(C(C)=O)cc2)c(C)n1	NPC1 prom act inconclusive, FLuc modulator inconclusive, ELG1 repair inh inconclusive, Rab9 promoter act inconclusive (no result: SMN2 splice up)
C=CCn1c(C)cc(C2=NNC(=Nc3ccc(C)cc3)SC2)c1C	NPC1 prom act inconclusive, FLuc modulator inconclusive, ELG1 repair inh inconclusive, Rab9 promoter act inconclusive
Cc1cs/c(=N\N=C\c2ccccc2)n1Cc1ccco1	FLuc modulator 21µM, ELG1 repair inh inconclusive
OCCNc1nc(-c2ccccc2)c2cc(Cl)ccc2n1	none
CCC(C)N(C(=O)CSc1nc(C)nc2ccccc12)C1CCS(=O)(=O)C1 (configuration not stated)	none (no result: SMN2 splice up)
CC1CCN(S(=O)(=O)c2ccc3c(ccc(=O)n3CC(=O)Nc3cccc(F)c3)c2)CC1	none (no result: NPC1 prom act, SMN2 splice up, ELG1 repair inh, ELG1 genotoxic, Rab9 promoter act)

Assay outcomes deposited in PubChem BioAssay by National Center for Advancing Translational Sciences (NCATS).
